High-throughput results deposited in PubChem by National Center for Advancing Translational Sciences (NCATS).
Most compounds without a hit are left out; they make up all but 10% or so of the library.
HP1b binding inh = HP1-beta chromodomain-methylated histone interaction inhibition; Potency, µM (titrated, usually from 114 µM), for inactives: at the highest dose activity change, negative = inhibition, hits mostly inhibitors; 390,000 tested, 0.56% active; AlphaScreen HP1-beta / biotin-H3K9me3 peptide binding; AID 540317; also: potency is read from the fitted curve at half-maximal effect; nearly all actives have a fitted effect of over 70% in size
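Compound inhibition of the preformed complex between 50 nM HP1-beta and 50 nM biotinylated H3K9me3 peptide was read by AlphaScreen. Buffer was PBS pH 7.4 with 0.01% Tween-20. Incubations ran 30 min at room temperature, with 10 ug/mL donor/acceptor beads.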
Six1-Eya2 inh = Six1/Eya2 interaction inhibition; AlphaScreen GST-Six1/His-Eya2 binding, biochemical; hits give low values; Q15475+O00167; activity change, % (test concentration not listed); 360,000 tested, 0.56% active; in the data active = activity change below about -65%; inconclusive = mostly about -30% to -63%; also: % is scaled to controls: 0 for no effect and ±100 for the full control effect
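AlphaScreen with GST-Six1 and His-Eya2 (5X mix: 250 nM and 500 nM), glutathione donor and nickel acceptor beads; buffer 50 mM Tris pH 8.0, 300 mM NaCl, 1 mM TCEP; 1 h at 37 C in the dark.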
G9a block = G9a (human) methyltransferase inhibition. Q96KQ7. G9a H3K9 monomethylation, AlphaScreen, 2 h. Potency, µM (top dose mostly 102 µM), for inactives: at the top dose activity, negative = inhibition, actives largely listed as inhibitors. 350,000 tested, 8.8% active. AID 504332; also: potency is read from the fitted curve at half-maximal effect; % is scaled to controls: 0 for no effect and ±100 for the full control effect; nearly all actives have a fitted effect of over 75% in size
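Compounds were preincubated with 20 nM G9a for 15 min, after which biotinylated H3K9 peptide (500 nM) and SAM (20 uM) started a 2 h room-temperature reaction. Monomethylated product was quantified by antibody-based AlphaScreen chemiluminescence.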
BAZ2B inh = blocks human BAZ2B. Q9UIF8. AlphaScreen BAZ2B-H3K14Ac peptide displacement. Potency, µM (highest dose often 114 µM), without a hit: at the top dose activity change, negative = inhibition, actives largely listed as inhibitors. 360,000 tested, 4.4% active. AID 504333; also: potency is read from the fitted curve at half-maximal effect; % is scaled to controls: 0 for no effect and ±100 for the full control effect; nearly all actives have a fitted effect of over 60% in size
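Inhibition is scored as reduced AlphaScreen emission. The BAZ2B/b-H3(5-23)K14Ac complex (50 nM each) in PBS pH 7.4, 0.01% Tween-20 meets compound (up to 110 uM) for 30 min at RT before bead addition.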
JMJD2A Tudor = inhibitors of human JMJD2A Tudor domain. O75164. AlphaScreen JMJD2A-Tudor / H3K4me3 peptide binding. 390,000 tested, 4.4% active. Potency, µM (titrated, usually from 114 µM), for inactives: top-dose activity change, negative = inhibition, usual class: inhibitors; also: potency is read from the fitted curve at half-maximal effect; % is scaled to controls: 0 for no effect and ±100 for the full control effect; nearly all actives have a fitted effect of over 50% in size
CtBP-E1A inh = inhibitors of CtBP/E1A interaction. AlphaScreen GST-E1A/His-CtBP binding, 1536-well; hits give low values. activity change, % (concentration not given with the values). 340,000 tested, 0.49% active. AID 651724; in the data active = activity change below about -65%; inconclusive = mostly about -30% to -63%; also: % is scaled to controls: 0 for no effect and ±100 for the full control effect
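AlphaScreen with 125 nM GST-E1A and 125 nM His-CtBP (5X stocks) in Tris pH 8.0, 300 mM NaCl, BSA, Tween 20, TCEP. Compounds preincubated 2 h at 37 deg C, then glutathione donor/nickel acceptor beads added for 1 h at 37 deg C in dark.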
An asterisk follows results filed as active; ? = inconclusive; . = no result shown; [ ] = dose if it differs, or a comment. Unless noted, calls follow the shape of the dose curve; as a rule, active = well fitted inhibition curve with a large enough effect; inconclusive = small, poorly fitted or top-dose-only effect; inactive = no such curve, though single readings can be large or run the other way.

SMILES	HP1b binding inh	Six1-Eya2 inh	G9a block	BAZ2B inh	JMJD2A Tudor	CtBP-E1A inh
O=C(Nn1c(Cc2cccs2)nc2ccccc2c1=O)c1cccs1	22%	3	50µM*	-6%	-16%	5
COc1ccc(OCc2nnc3n2N=C(c2ccc(C)cc2)CS3)cc1	33%	-9	?	-9%	-8%	-9
O=C(CNC(=O)c1ccc2c(c1)OCO2)Nc1ncccc1O	5%	-16	?	?	56µM*	-13
CC(O)(c1ccccc1)c1nc(-c2cccc(C#N)c2)cs1 (stereo not given)	.	2	.	.	.	2
Cc1cc([N+](=O)[O-])c(C)cc1-c1ccc(/C=N/NC(=O)c2cccnc2)o1	26%	-9	45µM*	?	-16%	-4
COc1ccc(-c2nc3ccccc3nc2-c2ccc(OC)cc2)cc1	194%	60	379%	90%	100%	54
COc1ccc(-c2nc3ccc(NS(=O)(=O)c4ccc(C)cc4)cc3o2)cc1	9%	.	-3%[59 µM]	-26%	-26%	.
N#CC1=C(N)SC2(CCCCC2)SC1c1ccccc1 (stereo not given)	-12%	-9	7.9µM*	-34%	?	0
CCOC(=O)c1c(NC(=O)CCCOc2ccc(C(C)(C)C)cc2)sc2c1CCC2	15%	.	7%[59 µM]	-4%	-4%	.
COCCn1c(=S)[nH]c2sc3c(c2c1=O)CCC(C)C3 (stereo not given)	15%	-1	20µM*	-5%	-22%	-13
CCN1CCN(c2c(C(=O)c3ccc(OC)cc3)cnc3ccccc23)CC1	61%	1	50µM*	-10%	-11%	2
O=C(O)c1ccc(Nc2nc3ccccc3nc2NS(=O)(=O)c2cccs2)cc1	53%	6	50µM*	-10%[57.1 µM]	-23%	-4
CCCOc1ccccc1NC(=O)/C=C/C(N)=O	15%	7	35µM*	9%	-5%	4
CCc1ccc(NC(=O)C2CCCN2S(=O)(=O)c2cccc3nsnc23)cc1 (stereo not given)	26%	.	-7%[59 µM]	-35%	-30%	.
Nn1c(C2COc3ccccc3O2)n[nH]c1=S (stereo not given)	-17%	1	2.8µM*	?	8.9µM*	.
CCCCCCCC(=O)NC(Nc1ccc(S(N)(=O)=O)cc1)C(Cl)(Cl)Cl (stereo not given)	20%	4	0%[59 µM]	10%	-1%	7
COc1ccccc1NC(=O)C1=C(C)Nc2c(C(=O)Nc3ccc(F)cc3)cnn2C1c1ccc(Cl)cc1 (stereo not given)	14%	.	?	-4%[57.1 µM]	-29%	.
Cn1c(=O)c2c(-c3ccccc3Br)n(C(C)(C)C)cc2n(C)c1=O	-8%	.	-32%[59 µM]	79µM*	-32%	.
O=C(COc1ccc(Br)cc1)N1CCc2ccccc21	32%	7	71µM*	3%	6%	13
C[C@H]1CN=C(N(C)C)N1CCC1CCCCC1	30%	4	7%[2.33 µM]	6%	-20%	4
Cc1ccc(/C=N/N2CCCCC2)o1	2%	-2	?	-16%	-7%	-24
O=C(O)CCCC(=O)Nc1ccc(N2CCCC2)cc1	41%	-26	40µM*	4%	?	-14
CC(=O)c1c(C)[nH]c(C(=O)CN2C(=O)NC(CCc3ccccc3)C2=O)c1C (stereo not given)	10%	-1	?	?	-23%	0
COc1ccc(N2C(=O)CC(Nc3ccc(C)cc3)C2=O)cc1 (stereo not given)	13%	-1	22%	4%	-8%	-4
Cc1ccc(NC(=O)N/C=C/c2ccco2)cc1C	7%	-9	32µM*	-33%	?	1
SMILES	HP1b binding inh	Six1-Eya2 inh	G9a block	BAZ2B inh	JMJD2A Tudor	CtBP-E1A inh
CC(C)n1nc(C(=O)NNC(=O)c2ccc(OC(F)F)cc2)c2ccccc2c1=O	52%	2	3.2µM*	-2%	-5%	.
O=C(CCS(=O)(=O)c1ccccc1)Nc1nc2cc3c(cc2s1)OCCO3	38%	8	?	79µM*	-25%	15
Cc1cc(C)n(CC(=O)N/N=C/c2cc([N+](=O)[O-])ccc2O)n1	32%	-88*	-14%	40µM*	?	-91*
CCOc1cccc(C2C=C(c3ccc4c(c3)OCO4)NC(c3cccc(Br)c3)N2)c1O (stereo not given)	18%[57 µM]	.	.	.	2%[57.1 µM]	.
CCOC(=O)C1CCCN(C(=O)c2cccc(N3C(=O)c4ccccc4C3=O)c2)C1 (stereo not given)	32%	2	22%[12.7 µM]	-3%	-15%	.
COc1cc(OC)cc(-c2nnc(NC(=O)c3ccc4c(c3)OCCO4)o2)c1	42%	-1	84%[59 µM]	2%	-12%	.
CN(CC(=O)Nc1c(Cl)cccc1Cl)C(=O)c1ccc2nc[nH]c2c1	19%	-8	?	?	-16%	-2
NS(=O)(=O)c1ccc(CNC(=O)/C=C/c2ccco2)cc1	?	-23	40µM*	56µM*	?	3
COC(=O)c1ccc(CSc2nc3ccccc3c(=O)n2-c2ccc(OC)c(OC)c2)o1	-2%	-7	-8%[12.7 µM]	-39%	-33%	11
CC1CCc2c(nc3ncnn3c2N2CC(C)OC(C)C2)C1 (stereo not given)	27%	0	1%[2.33 µM]	23%	15%	-2
Nc1ccccc1SCc1ccccc1	58%	-7	13%[59 µM]	11%	-12%	.
CNC(=O)c1nc(C)n(-c2ccc(Cl)cc2Cl)n1	-11%	5	4%	-5%	10µM*	8
COC(=O)[C@@]12C[C@@H](CC(=O)NCCC(C)C)C(=O)N(Cc3ccc4c(c3)OCO4)C1=CCC(C)(C)C2	.	-14	.	.	.	-1
CCCCC(c1nnnn1C(C)C)N1CCN(C(=O)c2ccco2)CC1 (stereo not given)	26%	1	50µM*	-9%	?	2
Brc1cccc(OCCCN2CCCCCC2)c1	?	-6	10µM*	50µM*	22µM*	2
Cc1ccc2oc(=O)c3cc(C(=O)NCCCN4CCc5ccccc5C4)sc3c2c1	38%	-15	32µM*	?	-30%	-12
O=C(CC1C(=O)NCCN1Cc1ccc(F)cc1Cl)NCc1ccon1 (stereo not given)	43%	-9	32µM*	-16%	-10%	1
CCOc1ccc(Nc2nc3cc(Cl)c(Cl)cc3nc2-n2nc(C)cc2C)cc1	56%	.	1%[59 µM]	4%	15%	.
Cc1ccc(-n2c(SCC(=O)c3c(N)n(C4CC4)c(=O)[nH]c3=O)nnc2N2CCOCC2)cc1	21%	8	-37%	-2%	-5%	4
Cc1cc(NC(=O)CN2CCC(C)CC2)nc2c1c(=O)oc1ccccc12	24%	.	5%[59 µM]	1%	5%	.
COc1ccc(NC(=O)C(=O)NCCc2csc(-c3ccc(Cl)cc3)n2)cc1	11%	.	7%[59 µM]	5%	-11%	.
